{
  "source": "PubChem BioAssay (Tox21)",
  "note": "Records with an inconclusive call do not appear. Values without a mark were called inactive. The source made the active and inactive calls. Calls come from the whole dose curve; as a rule, active = well fitted inhibition curve with a large enough effect in the signal ratio in the repeat runs, with a control signal flat; inconclusive = weak or mixed curves, or effect the other way; inactive = flat fitted curve, though single readings scatter; the % refers to the signal ratio. % is set by controls: 0 for no effect and ±100 for the full control effect; potency is the fitted concentration of half-maximal effect.",
  "data": [
    {"biological_target": "D(2) dopamine receptor (Homo sapiens) (UniProt P14416)", "sequence (P14416 whole entry, looked up)": "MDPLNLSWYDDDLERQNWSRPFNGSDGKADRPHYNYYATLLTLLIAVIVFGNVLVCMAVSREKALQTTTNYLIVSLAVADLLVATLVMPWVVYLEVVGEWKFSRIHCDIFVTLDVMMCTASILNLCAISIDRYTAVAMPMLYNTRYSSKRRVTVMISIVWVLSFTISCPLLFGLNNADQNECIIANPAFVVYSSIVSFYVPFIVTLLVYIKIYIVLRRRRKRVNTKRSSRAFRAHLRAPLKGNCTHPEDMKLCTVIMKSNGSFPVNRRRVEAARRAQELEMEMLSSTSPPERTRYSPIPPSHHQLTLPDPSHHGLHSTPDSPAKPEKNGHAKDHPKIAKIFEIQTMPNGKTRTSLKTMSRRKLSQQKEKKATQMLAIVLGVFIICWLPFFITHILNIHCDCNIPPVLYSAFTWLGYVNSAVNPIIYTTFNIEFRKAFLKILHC", "experiment": "Dopamine D2 receptor (DRD2) small molecule antagonists, cell-based qHTS assay (AID 1963595)", "conditions": "HEK293-DRD2 cAMP HTRF antagonist mode; series mostly up to 92.4 µM; activity change, negative = inhibition: at the top concentration", "source_text": "National Center for Advancing Translational Sciences [NCATS]\nDivision of Preclinical Innovation [DPI]\nU.S. Environmental Protection Agency [EPA]\nNational Institutes of Environmental Health Sciences [NIEHS]\nNational Toxicology Program [NTP]\nU.S. Food and Drug Administration [FDA]\nDRD2 is the D2 subtype of the dopamine receptor, which is coupled to Gi subtype of G protein-coupled receptor. This G protein-coupled receptor inhibits adenylyl cyclase activity. The DRD2-HEK293 cell line stably expressing D2 dopamine receptor can be used for screening agonists and antagonists of interactions between D2 and its ligands. The Hek293-DRD2 cAMP assay is based on HTRF technology. It measures changes of cAMP accumulation in response to Gi coupled GPCR activation or inhibition.\nTox21 Assay Protocol Summary:\nDRD2-Hek293 cells were dispensed at 600 cells/3uL/well in 1536-well white plates using a Multidrop Dispenser. After the assay plates were incubated at a 37 C/5% CO2 incubator for 24 h, 1 uL of Ro20-1724 at final concentration of 0.1 mM was transferred to the assay plate by a Flying Reagent Dispenser. Following Ro20-1724 addition, 23 nL of compound dissolved in DMSO, positive controls or DMSO only was added to the assay plates via Wako pintool station. The assay plates were incubated at room temperature for 10 min. Next, 1 uL of mixture of NKH477 (final concentration at 200 nM) and quinpirole (final concentration at 12 nM) was added into the plates. After the assay plates were incubated at room temperature for an additional 30 min, 2.5 ul/well of cAMP-d2 and 2.5 ul/well of anti-cAMP-cryptate were added respectively into the assay plates using a Flying Reagent Dispenser. The plates were incubated at room temperature for 1 h. The fluorescence intensity in the plates was measured at 340 nm excitation and 665 & 620 nm emission by an Envision plate reader.", "values": [
      {"smiles": "SCCc1cnccn1", "activity change, negative = inhibition": "-1.03%"},
      {"smiles": "CCC1Nc2cc(Cl)c(S(N)(=O)=O)cc2S(=O)(=O)N1", "note": "(stereo not given)", "activity change, negative = inhibition": "-0.938% [at 42.5 µM]"},
      {"smiles": "Nc1ccc2c(c1)CN1C(=O)c3ccccc3C1=N2", "activity change, negative = inhibition": "-0.331% [at 18.9 µM]"},
      {"smiles": "O=C(N[C@H](CO)[C@H](O)c1ccc([N+](=O)[O-])cc1)C(Cl)Cl", "activity change, negative = inhibition": "2.19%"},
      {"smiles": "CN[C@@H]1[C@@H](O)[C@@H](O[C@@H]2[C@H](O)[C@H](O[C@H]3OC(CN)=CC[C@H]3N)[C@@H](N)C[C@H]2N)OCC1(C)O", "note": "(stereo not given in full)", "activity change, negative = inhibition": "-3.5% [at 42.5 µM]"},
      {"smiles": "CN(C)C(=O)C(CCN1CCC(O)(c2ccc(Cl)cc2)CC1)(c1ccccc1)c1ccccc1", "activity change, negative = inhibition": "-15.2% [at 42.5 µM]"},
      {"smiles": "Cc1cccc(NC(=S)N(C)C)c1", "activity change, negative = inhibition": "-1.31%"},
      {"smiles": "C=CCOc1ccccc1OCC(O)CNC(C)C", "note": "(stereo not given)", "activity change, negative = inhibition": "4.38% [at 42.5 µM]"},
      {"smiles": "CCC(Cl)CC(Cl)C(Cl)C(Cl)C(Cl)C(C)Cl", "note": "(stereo not given)", "activity change, negative = inhibition": "-0.674% [at 18.9 µM]"},
      {"smiles": "CN1CCCN=C1/C=C/c1cccs1", "activity change, negative = inhibition": "7.4% [at 42.5 µM]"},
      {"smiles": "CCN(CC)CCNC(=O)COc1ccc(OC)cc1", "activity change, negative = inhibition": "1.4% [at 42.5 µM]"},
      {"smiles": "CSC(=O)c1cccc2nnsc12", "activity change, negative = inhibition": "-15.6%"},
      {"smiles": "CC(=O)Nc1cccc(N)c1", "activity change, negative = inhibition": "4%"},
      {"smiles": "CCC(C)(C)c1ccc(CC(C)CN2C[C@@H](C)O[C@@H](C)C2)cc1", "note": "(stereo not given in full)", "activity change, negative = inhibition": "4.89% [at 42.5 µM]"},
      {"smiles": "CC(C)c1ccc2c(c1)CC[C@H]1[C@](C)(CN)CCC[C@]21C", "Potency": "68.6 µM (active)"},
      {"smiles": "NO", "activity change, negative = inhibition": "-1.9%"},
      {"smiles": "CCN(C)C(=O)Oc1cccc([C@H](C)N(C)C)c1", "activity change, negative = inhibition": "9.09% [at 42.5 µM]"},
      {"smiles": "CN(C)C(=N)N=C(N)N", "Potency": "inactive"},
      {"smiles": "CCOC(C)OCC", "activity change, negative = inhibition": "-0.842%"},
      {"smiles": "Cc1ccc(C(N)=O)cc1N", "activity change, negative = inhibition": "-0.321%"},
      {"smiles": "CC=O", "activity change, negative = inhibition": "1.52%"},
      {"smiles": "Cc1coc2ccccc2c1=O", "activity change, negative = inhibition": "1.65% [at 42.5 µM]"},
      {"smiles": "Cc1ccc(Cl)cc1N", "activity change, negative = inhibition": "5.8%"},
      {"smiles": "c1ccc2c(c1)ccc1c3ccccc3ccc21", "activity change, negative = inhibition": "-7.47% [at 42.5 µM]"},
      {"smiles": "CC(C)(C)C(=O)CCc1ccc(Cl)cc1", "activity change, negative = inhibition": "-1.47%"},
      {"smiles": "CC(C)(N)C#N", "activity change, negative = inhibition": "7.47%"},
      {"smiles": "CN(C)c1ccc(C=O)cc1", "activity change, negative = inhibition": "4.11%"},
      {"smiles": "C[C@H](NC(CCc1ccccc1)C(=O)O)C(=O)N1CCC[C@H]1C(=O)O", "note": "(stereo not given in full)", "activity change, negative = inhibition": "3.13% [at 42.5 µM]"},
      {"smiles": "CCCCCCCC#N", "activity change, negative = inhibition": "0.58%"},
      {"smiles": "CC1CCCC1", "activity change, negative = inhibition": "8.09%"},
      {"smiles": "COc1cc2c(cc1OC)[C@@H]1CC(=O)[C@@H](CC(C)C)CN1CC2", "activity change, negative = inhibition": "0.786% [at 42.5 µM]"},
      {"smiles": "COC(C)(C)CC(C)=O", "activity change, negative = inhibition": "6.62%"},
      {"smiles": "CN(C)c1ccc(SC#N)cc1", "activity change, negative = inhibition": "-0.353%"},
      {"smiles": "CC(=O)CCC1=C(C)CCCC1(C)C", "activity change, negative = inhibition": "1.24%"},
      {"smiles": "NNC(=O)OCc1ccccc1", "activity change, negative = inhibition": "-5.82%"},
      {"smiles": "O=[N+]([O-])C1(Br)COCOC1", "activity change, negative = inhibition": "8.56%"},
      {"smiles": "OCCN1CCN(CCCN2c3ccccc3Sc3ccc(Cl)cc32)CC1", "Potency": "0.0266 µM (active)"},
      {"smiles": "CCCCN(CCCC)c1ccc(C(=O)c2ccccc2C(=O)O)c(O)c1", "activity change, negative = inhibition": "12.8%"},
      {"smiles": "CCN(Cc1ccccc1)c1ccccc1", "activity change, negative = inhibition": "-8.09%"},
      {"smiles": "O=C1CCCC(=O)O1", "activity change, negative = inhibition": "7.04%"}
    ]}
  ]
}
